Bioassay records from PubChem BioAssay.
EWS-Fli inh: EWS/Fli-driven NR0B1 reporter inhibitors, primary screen, A673 cells, NR0B1 luciferase, luminescence, MLPCN library; viability-normalised; inhibition, % at 12.6 µM; hit rate 0.67% among 350,000;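 active = mean inhibition of at least 50% after viability correction, with every replicate also passing that limit; inconclusive = mean reaches 50% but only one of two replicates passes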;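 also: firefly luciferase signal divided by Alamar Blue viability fluorescence both relative to DMSO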
TWEAK Fn14 block: inhibitors of TWEAK-Fn14 signaling, primary screen, luciferase reporter cells, uHTS. inhibition, % at 10 µM. hit rate 2% among 360,000. AID 1159606, 2016. TWEAK-stimulated Fn14 reporter cells, luciferase luminescence, 8 h; in the data active = inhibition above about 50%
TROY signal inh: inhibitors of TROY-driven NF-kB signaling, primary screen, Q293 LMP1-TROYcd cells, NF-kB luciferase, uHTS | inhibition, % at 10 µM | Q293 LMP1-TROYcd NF-kB luciferase reporter, 4 h | hit rate 0.98% among 360,000;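 active = compounds whose plate-normalised and pattern-corrected inhibition of the luciferase reporter signal at the single screening dose is 50% or more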
EBV LMP1 NFkB: EBV LMP1-driven NF-kappaB luciferase reporter inhibitors, primary screen, cell-based, luminescence, single point; LMP1-induced NF-kappaB luciferase reporter cells; inhibition, % at 12.5 µM; hit rate 0.69% among 350,000; AID 504558, 2011; in the data active = inhibition above about 41%; inconclusive = no clear call, values can overlap the other calls;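 also: 0% = neutral control wells and 100% = reference inhibitor control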
LGR2 inh: inhibitors of bursicon-induced LGR2 CRE-luciferase signal, primary screen, cell-based, HEK293, CRE-luciferase reporter, bursicon stimulation. Drosophila bursicon receptor LGR2 (rickets). bursicon-stimulated, 4 h. inhibition, % at 9.99 µM. hit rate 0.35% among 380,000. AID 720647, 2013;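 active = drop in luminescence signal, shown as inhibition above about 50% in the replicate tests, limit read from the data, passing the limit was not always enough; inconclusive = probably only some replicates passing the limit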;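 also: agonist challenge used bursicon conditioned medium at about half maximal strength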
PAX8 inh HTS: inhibitors of PAX8-driven TPO luciferase reporter, primary screen, RMG-I cells, single concentration. hit rate 1.2% among 360,000. AID 652154, 2013. SteadyGlo, 24 h. inhibition, % at 12.6 µM;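 active = mean replicate inhibition at least 60% with every replicate also reaching 60%; inconclusive = only one of the two criteria is met; inactive = mean below 60% and not all replicates reaching 60%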;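 also: luciferase light reporting Pax8 driven TPO promoter activity; plate controls were median of neutral control wells for no effect and mitoxantrone controls for full effect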
Active calls of the source: *; ? = inconclusive; . = no result shown; ! = not confirmed by another sample. Shown are actives, neighbours in structure and some others; about 3.1% of the full set was active somewhere.

SMILES	EWS-Fli inh	TWEAK Fn14 block	TROY signal inh	EBV LMP1 NFkB	LGR2 inh	PAX8 inh HTS
C/C=C/c1cnc2c(c1)C(=O)N([C@H](C)CO)C[C@H](C)[C@H](CN(C)C(=O)c1ccc3c(c1)OCO3)O2	-1.5	.	.	.	19.9	.
CN(C)c1ccc(/C=N/N=C/c2ccccc2O)cc1	.	59.0*	47.6	-39.5	56.1*	-84.6
Cn1cnc(CCNC(=O)C[C@H]2CC[C@@H]3[C@H](COC[C@@H](O)CN3C(=O)Nc3ccc(F)cc3)O2)c1	-7.8	.	.	.	4.3	-7.5
c1ccc(-c2nnc(-c3ccccn3)nc2NC2CCCCC2)cc1	.	-17.2	-5.3	86.1*	11.2	68.7*
O=C(C[C@H]1CC[C@H](NC(=O)Nc2ccccc2F)[C@@H](CO)O1)NCc1ccc(Cl)cc1	4.0	.	.	.	19.3	-3.1
COc1ccc(S(=O)(=O)Nc2ccc3c(c2)C(=O)N([C@@H](C)CO)C[C@H](C)[C@H](CN(C)Cc2ccc(C(F)(F)F)cc2)OCCCC[C@H](C)O3)cc1	18.2	.	.	.	-1.3	108.2*
CCOC(=O)c1cccc(NC(=O)/C=C/c2ccc3c(c2)OCO3)c1	.	70.5*	51.4*	8.9	-66.5	-41.4
COc1ccc(/C=N/NC(=O)CCn2cnc(-c3ccccc3)c2-c2ccccc2)cc1OC	54.4*	5.0	34.0	11.7	-19.9	5.0
CO[C@@H](CN(C)S(=O)(=O)c1cn(C)cn1)[C@@H](C)CN(C(=O)Nc1ccc(C(F)(F)F)cc1)[C@@H](C)CO	-6.4	.	.	.	6.2	.
C[C@@H]1CCCCO[C@@H](CN(C)Cc2ccccc2)[C@@H](C)CN([C@H](C)CO)C(=O)c2cc(NC(=O)Nc3ccc(C(F)(F)F)cc3)ccc2O1	-13.5	.	.	.	23.4	77.3*
CCC(=O)N1CCCCN2[C@H](CO)[C@H](c3ccc(C#Cc4ccccc4F)cc3)[C@@H]2C1	-1.1	.	.	.	-13.3	-5.8
CC(=O)/C(=C/N(C)C)C(=O)Nc1ccc(Cl)cc1Cl	-7.7	-3.4	14.2	-0.3	-18.7	6.4
C[C@H]1CN([C@@H](C)CO)S(=O)(=O)c2ccc(C3=CCCCC3)cc2O[C@@H]1CN(C)C(=O)C1CCC1	18.7	.	.	.	9.2	.
C[C@@H]1CCCCO[C@@H](CN(C)C(=O)Nc2cccc3ccccc23)[C@H](C)CN([C@H](C)CO)C(=O)c2cc(NS(=O)(=O)c3ccc(F)cc3)ccc2O1	6.1	.	.	.	-5.0	93.4*
C[C@@H]1CN([C@@H](C)CO)C(=O)c2cc(NC(=O)Nc3ccc(F)cc3)ccc2O[C@@H]1CN(C)Cc1ccc(Oc2ccccc2)cc1	10.2	44.2	25.5	-14.0	-7.3	74.6*
C[C@H](CO)N1C[C@H](C)[C@H](CN(C)C(=O)Nc2ccccc2)Oc2ccc(NC(=O)Nc3ccc4c(c3)OCO4)cc2CC1=O	-15.2	.	.	.	9.2	4.9
COc1cccc(S(=O)(=O)N2C[C@@H]3N[C@H](C2)C3c2ccc(/C=C/c3ccccc3)cc2)c1 (stereo partly drawn)	-17.3	.	.	.	17.8	92.2*!
COc1ccc(NC(=O)Nc2ccc3c(c2)C(=O)N([C@H](C)CO)C[C@@H](C)[C@@H](CN(C)CC2CCCCC2)O3)cc1	-5.3	.	.	.	13.0	-3.2
COC(=O)c1sccc1NC(=O)CSc1ccccc1NS(=O)(=O)c1ccc(Br)cc1	.	53.5*	52.2*	1.7	.	15.1
CC1=NNC(=O)/C1=C\c1cn(-c2ccccc2)nc1-c1cccs1	77.4*	109.0*	87.7*	9.8	58.7*	3.7
CCCN(C)C[C@H]1Oc2ncc(-c3cccc(C(=O)N(C)C)c3)cc2C(=O)N([C@@H](C)CO)C[C@H]1C	-5.5	.	.	.	0.5	.
O=C(C1CCC(Cn2c(=S)[nH]c3ccccc3c2=O)CC1)N1CCN(c2ccccn2)CC1 (stereo not drawn)	3.9	55.6*	-6.5	18.4	22.8	31.7
CCCNC(=O)N(C)C[C@@H]1Oc2cc(-c3cncnc3)ccc2S(=O)(=O)N([C@H](C)CO)C[C@H]1C	-4.7	.	.	.	-4.0	-24.7
C[C@@H]1CN([C@@H](C)CO)C(=O)c2cc(/C=C/c3ccccc3)cnc2O[C@@H]1CN(C)C(=O)c1ccc(F)cc1	-3.6	.	.	.	-9.6	.
COc1ccccc1C#Cc1ccc([C@H]2[C@H](C#N)N(C(=O)C3CCCC3)[C@H]2CO)cc1	3.7	.	.	.	79.8*	107.5*
COC(=O)[C@@]1(Cc2ccc(F)cc2)[C@H]2c3cc(C(=O)N4CCCC4)n(CCF)c3C[C@H]2CN1C(=O)c1ccccc1	-2.7	18.7	-0.4	.	4.3	2.7
Cn1c(Cl)nc2ccccc21	.	19.0	5.0	-6.8	.	8.3
